# Data reported in PubChem BioAssay (Tox21).
# “And” between values parts separate entries of the source, which are not always exact repeats. Equal values may be shown once. Inconclusive results are not listed. The source made the active and inactive calls. Unless noted, calls follow the shape of the dose curve; as a rule, active = well fitted cell-killing curve with a large enough effect in the repeat runs; inconclusive = weak or mixed curves, or effect the other way; inactive = flat fitted curve, though single readings scatter.
# Molecular target: Estrogen receptor beta (Homo sapiens) (UniProt Q92731)
# Sequence (Q92731 whole entry, looked up): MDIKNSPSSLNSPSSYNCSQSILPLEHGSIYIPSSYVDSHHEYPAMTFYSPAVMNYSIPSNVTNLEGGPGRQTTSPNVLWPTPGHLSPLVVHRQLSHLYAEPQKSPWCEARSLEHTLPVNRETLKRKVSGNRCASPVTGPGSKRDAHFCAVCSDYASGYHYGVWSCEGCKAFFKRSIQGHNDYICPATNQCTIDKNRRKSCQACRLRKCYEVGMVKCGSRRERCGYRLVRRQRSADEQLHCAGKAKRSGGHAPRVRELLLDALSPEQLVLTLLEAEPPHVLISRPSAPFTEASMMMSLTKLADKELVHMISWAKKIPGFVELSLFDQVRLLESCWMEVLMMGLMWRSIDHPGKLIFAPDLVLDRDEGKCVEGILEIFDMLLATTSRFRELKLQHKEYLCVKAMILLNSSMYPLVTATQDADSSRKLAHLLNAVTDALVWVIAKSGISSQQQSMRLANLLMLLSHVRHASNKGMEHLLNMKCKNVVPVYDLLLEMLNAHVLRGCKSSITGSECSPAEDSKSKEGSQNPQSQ
# Experiment: qHTS assay to identify small molecule agonists of the estrogen receptor beta (ER-beta) signaling pathway (AID 1259377; active = well fitted activation curve with a large enough effect in the signal ratio in the repeat runs, not every such curve was filed as active; the % refers to the signal ratio)
# Conditions: ER-beta-UAS-bla HEK293T, beta-lactamase FRET ratio, 16 h; series mostly up to 92.4 µM; activation: at the top concentration
# Procedure, shortened: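 ER-beta-UAS-bla HEK293T (GripTite) cells carrying a UAS-driven beta-lactamase reporter, in medium with 2% charcoal-stripped FBS, were exposed to compounds for 16 hr at 37C; LiveBLAzer B/G FRET substrate was then added and fluorescence read after 2 hours at room temperature.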
# % is scaled to controls: 0 for no effect and ±100 for the full control effect.
row,SMILES,activation
1,CC(C)(C)c1cc(/C=C2\SC(=N)NC2=O)cc(C(C)(C)C)c1O,-4.14% (inactive)
2,COC(=O)CC(C)CCC=C(C)C (stereo not given),-0.464% (inactive)
3,CC(=O)O[C@@H]1C[C@@H]2CC[C@@]1(C)C2(C)C,1.55% (inactive)
4,CCCCCCCCCCCCOC(=O)c1cc(O)c(O)c(O)c1,-0.657% (inactive)
5,Cc1occc1SSc1ccoc1C,-3.54% (inactive)
6,CC(C)c1ccc(O)c(C(C)C)c1,-5.44% (inactive)
7,CC1(C)COCN1,5.73% (inactive)
8,CC(C)C(=O)OCc1ccccc1,-1.19% (inactive)
9,CC1CCCCN1CCCOC(=O)c1ccc(OC2CCCCC2)cc1 (stereo not given),-1.78% [at 42.5 µM] (inactive)
10,C=CC(C)(CCC=C(C)C)OC(=O)/C=C/c1ccccc1 (stereo not given),-1.51% (inactive)
11,COC(=O)NCCC[Si](OC)(OC)OC,0.128% (inactive)
12,COC(=O)[C@]1(C)CCC[C@@]2(C)[C@H]1CC=C1C=C(C(C)C)CC[C@@H]12,-1.4% (inactive)
13,C=C(C)C(=O)OCCC[Si](Cl)(Cl)Cl,1.18% (inactive)
14,O=C1Nc2ccc(Cl)cc2[C@@](C#CC2CC2)(C(F)(F)F)O1,-1.56% [at 42.5 µM] (inactive)
15,c1cc2c3c(c1)ccc1cccc(c13)C2,-0.648% (inactive)
16,O=C(O)CC(=O)O,6.91% (inactive)
17,O=C1NC2CCCCN2C12CCN(CCCN1c3ccccc3CCc3ccc(Cl)cc31)CC2 (stereo not given),-0.215% [at 42.5 µM] (inactive)

# Molecular target: Estrogen receptor beta (Homo sapiens) (UniProt Q92731)
# Experiment: qHTS assay to identify small molecule antagonists of the estrogen receptor beta (ER-beta) signaling pathway (AID 1259378; active = well fitted inhibition curve with a large enough effect in the signal ratio in the repeat runs, not every such curve was filed as active; the % refers to the signal ratio; also: potency is read from the fitted curve at half-maximal effect)
# Conditions: ER-beta-UAS-bla HEK293T, beta-lactamase FRET ratio, 16 h; series mostly up to 92.4 µM; activity, negative = inhibition: at the top concentration
# Procedure, shortened: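 Antagonist mode: compounds added to beta-lactamase reporter HEK293T ER-beta-UAS cells stimulated with E2 (1nM final), 16 hr at 37C. LiveBLAzer B/G FRET substrate, 2 hours room temperature, fluorescence read-out.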
SMILES,Potency,"activity, negative = inhibition"
CC(C)(C)c1cc(/C=C2\SC(=N)NC2=O)cc(C(C)(C)C)c1O,21.7 µM (active),
COC(=O)CC(C)CCC=C(C)C (stereo not given),,1.31% (inactive)
CC(=O)O[C@@H]1C[C@@H]2CC[C@@]1(C)C2(C)C,,-2.25% (inactive)
Cc1occc1SSc1ccoc1C,,-22.4% (inactive)
CC(C)c1ccc(O)c(C(C)C)c1,,-7.71% (inactive)
CC(C)C(=O)OCc1ccccc1,,4.67% (inactive)
C=CC(C)(CCC=C(C)C)OC(=O)/C=C/c1ccccc1 (stereo not given),,15.4% (inactive)
COC(=O)NCCC[Si](OC)(OC)OC,,26.8% (inactive)
COC(=O)[C@]1(C)CCC[C@@]2(C)[C@H]1CC=C1C=C(C(C)C)CC[C@@H]12,,-3.54% (inactive)
C=C(C)C(=O)OCCC[Si](Cl)(Cl)Cl,,2.35% (inactive)
O=C1Nc2ccc(Cl)cc2[C@@](C#CC2CC2)(C(F)(F)F)O1,23.7 µM (active),
O=C(O)CC(=O)O,,3.35% (inactive)
O=C1NC2CCCCN2C12CCN(CCCN1c3ccccc3CCc3ccc(Cl)cc31)CC2 (stereo not given),23.7 µM (active),

# Test system: not listed separately
# Experiment: qHTS assay to identify small molecule agonists of the androgen receptor (AR) signaling pathway in the presence of an antagonist - cell viability counter screen (AID 1259379); also: nearly all actives have a fitted effect of over 25% in size; also: potency is read from the fitted curve at half-maximal effect;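 as to activity change, negative = cytotoxicity: MDA-kb2 human breast cancer cells carrying an MMTV luciferase reporter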
# Conditions: MDA-kb2 viability, CellTiter-Fluor, 16 h; series mostly up to 92.4 µM; activity change, negative = cytotoxicity: at the top concentration
# Procedure, shortened: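 In MDA-kb2 cells (human breast carcinoma, MMTV-luciferase), compounds at 15 concentrations plus 3.0uM nilutamide; 16 hr, 37C, 0% CO2; CellTiter-Fluor fluorescence read for viability.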
SMILES,"activity change, negative = cytotoxicity",Potency
CN1[C@@H]2CC[C@@H]1CC(OC(=O)C(CO)c1ccccc1)C2 (stereo not given in full),-0.379% [at 42.5 µM] (inactive),
CO[Si](CCC1CCC2OC2C1)(OC)OC (stereo not given),0.0188% (inactive),
COC(=O)CC(C)CCC=C(C)C (stereo not given),3.33% (inactive),
CC(=O)O[C@@H]1C[C@@H]2CC[C@@]1(C)C2(C)C,2.14% (inactive),
CCCCCCCCCCCCOC(=O)c1cc(O)c(O)c(O)c1,,68.3 µM (active) and 61.1 µM (active)
Cc1occc1SSc1ccoc1C,-13% (inactive),
CC(C)c1ccc(O)c(C(C)C)c1,1.18% (inactive),
CC1(C)COCN1,1.57% (inactive),
COC(=O)C1=C(C)NC(C)=C(C(=O)OCCCN2CCC(c3ccccc3)(c3ccccc3)CC2)C1c1cccc([N+](=O)[O-])c1 (stereo not given),,29.8 µM (active)
CCO[Si](C)(C)OCC,6.34% (inactive),
CC(C)C(=O)OCc1ccccc1,-1.16% (inactive),
CCC1(c2cnc[nH]2)Cc2ccccc2C1,2.2% [at 42.5 µM] (inactive),
CC1CCCCN1CCCOC(=O)c1ccc(OC2CCCCC2)cc1 (stereo not given),,26.6 µM (active)
CCCCCCCOC(=O)c1ccccc1C(=O)OCCCCCCC,1.87% (inactive),
COC(=O)NCCC[Si](OC)(OC)OC,-2.16% (inactive),
ClC/C=C\CCl,0.447% (inactive),
Oc1cc2ccccc2cc1O,0.311% (inactive),
CC=O,,1.28 µM (active)
c1cc2c3c(c1)ccc1cccc(c13)C2,2.07% (inactive),
CC(COC(=O)c1ccccc1)OC(=O)c1ccccc1 (stereo not given),-2.97% (inactive),
Cc1cccc(Br)c1,1.1% (inactive),
O=C(O)CC(=O)O,1.05% (inactive),
COc1ccc(C#N)cc1,-1.1% (inactive),
CCCCCCCCCCCC(=O)N(CC)CC,-4.06% (inactive),

# Test system: not listed separately
# Experiment: qHTS assay to identify small molecule agonists of the estrogen receptor beta (ER-beta) signaling pathway - cell viability counter screen (AID 1259380); also: nearly all actives have a fitted effect of over 30% in size; also: potency is read from the fitted curve at half-maximal effect
# Conditions: ER-beta-bla HEK293T viability, CellTiter-Glo luminescence, 16 h; series mostly up to 92.4 µM; activity change, negative = cytotoxicity: at the top concentration
# Procedure, shortened: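 Viability of ER-beta-UAS-bla HEK293T cells was determined by CellTiter-Glo luminescence following 16 hr treatment with test compounds at 37C.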
SMILES,"activity change, negative = cytotoxicity",Potency
CN1[C@@H]2CC[C@@H]1CC(OC(=O)C(CO)c1ccccc1)C2 (stereo not given in full),-13.5% [at 42.5 µM] (inactive),
CO[Si](CCC1CCC2OC2C1)(OC)OC (stereo not given),0.936% (inactive),
COC(=O)CC(C)CCC=C(C)C (stereo not given),4.63% (inactive),
CNC(=S)NN,,17.2 µM (active)
CC(=O)O[C@@H]1C[C@@H]2CC[C@@]1(C)C2(C)C,4.4% (inactive),
CCCCCCCCCCCCOC(=O)c1cc(O)c(O)c(O)c1,,34.2 µM (active) and 68.6 µM (active)
CC1(C)COCN1,9.31% (inactive),
CCC(C)c1ccccc1 (stereo not given),-0.29% (inactive),
CCC1CCCCC1,-1.46% (inactive),
COC(=O)C1=C(C)NC(C)=C(C(=O)OCCCN2CCC(c3ccccc3)(c3ccccc3)CC2)C1c1cccc([N+](=O)[O-])c1 (stereo not given),,23.7 µM (active)
CCO[Si](C)(C)OCC,0.0315% (inactive),
CC(C)C(=O)OCc1ccccc1,2.98% (inactive),
CC(C)(c1cc(Br)c(O)c(Br)c1)c1cc(Br)c(O)c(Br)c1,,68.3 µM (active) and 68.4 µM (active)
CCCCCCCOC(=O)c1ccccc1C(=O)OCCCCCCC,3.58% (inactive),
C=CC(C)(CCC=C(C)C)OC(=O)/C=C/c1ccccc1 (stereo not given),-7.95% (inactive),
COC(=O)NCCC[Si](OC)(OC)OC,5.78% (inactive),
COC(=O)[C@]1(C)CCC[C@@]2(C)[C@H]1CC=C1C=C(C(C)C)CC[C@@H]12,,68.6 µM (active)
ClC/C=C\CCl,2.86% (inactive),
C=C(C)C(=O)OCCC[Si](Cl)(Cl)Cl,3.84% (inactive),
CC=O,,57 µM (active)
CC(COC(=O)c1ccccc1)OC(=O)c1ccccc1 (stereo not given),-1.61% (inactive),
N#CSCSc1nc2ccccc2s1,,8.63 µM (active)
Cc1cccc(Br)c1,,27.4 µM (active)
O=C(O)CC(=O)O,0.388% (inactive),
O=C1NC2CCCCN2C12CCN(CCCN1c3ccccc3CCc3ccc(Cl)cc31)CC2 (stereo not given),,26.6 µM (active)
CCCCCCCCCCCC(=O)N(CC)CC,-4.77% (inactive),
